A selection: hits, their analogues and other compounds. The true share with any hit is near 10%.
NS1 inh: qHTS Assay for Inhibitors of Influenza NS1 Protein Function; Potency, µM (doses to about 46.1 µM); 270,000 tested, 0.4% active; AID 2326, 2010; further: actives are rising curves; nearly all actives have a fitted effect of over 50% in size
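Read-out: OD600 growth recovery of NS1-expressing budding yeast. Cells grown overnight at 30C in -URA glucose medium, washed, resuspended and diluted 1:100 in 2% galactose assay medium, pH 6.0. Same strain lacking NS1 served as positive control.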
Pf growth 48h: Primary qHTS for delayed death inhibitors of the malarial parasite plastid, 48 hour incubation | P. falciparum luciferase growth in erythrocytes, 48 h | 310,000 tested, 5.9% active | Potency, µM (titrated, usually from 28.7 µM), most hits filed as inhibitors | AID 504832, 2011; active means well fitted inhibition curve with a large enough effect; inconclusive means small, poorly fitted or top-dose-only effect, or another doubt; inactive means no such curve, though single readings can be large or run the other way
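Firefly luciferase activity from engineered P. falciparum reports growth; inhibitors lower the luminescent signal. Cultures contained 2% hematocrit erythrocytes at 0.1% final parasitemia.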
SARS PLP yeast: qHTS of Yeast-based Assay for SARS-CoV PLP | AID 485353, 2010 | S. cerevisiae expressing SARS-CoV PLpro, growth rescue | 330,000 tested, 0.19% active | Potency, µM (highest dose often 32.9 µM), actives largely listed as activators; further: nearly all actives have a fitted effect of over 55% in size
Pf growth 96h: Primary qHTS for delayed death inhibitors of the malarial parasite plastid, 96 hour incubation; P. falciparum luciferase reporter growth, 96 h; Potency, µM (highest dose often 28.7 µM), actives largely listed as inhibitors; 320,000 tested, 6.9% active; active means well fitted inhibition curve with a large enough effect; inconclusive means small, poorly fitted or top-dose-only effect, or another doubt; inactive means no such curve, though single readings can be large or run the other way
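Two parasite generations (96 h, 37 C, 5% CO2) of compound exposure in infected erythrocytes (0.05% parasitemia, 2% hematocrit). Luciferase-reporter P. falciparum; decreased luminescence indicates inhibited growth, aimed at apicoplast-acting delayed death.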
Hits are given with their value; i = inactive; ? = inconclusive; nt = no result given. Unless noted, the call rests on the fitted dose curve.

SMILES	NS1 inh	Pf growth 48h	SARS PLP yeast	Pf growth 96h
CCN1CCN(C(=O)CN(C)S(=O)(=O)c2cc(C)ccc2OC)CC1	i	i	i	i
CCCNC(=O)N1CCN(C(c2ccccc2)c2ccccc2)CC1	i	?	i	i
O=C(c1ccc(C#CC2(O)CCCCC2)cc1)N1CCN(Cc2ccccc2)CC1	i	?	i	10µM
COc1ccc(OC)c(NC(=O)c2cccc(N3C(=O)C4C5C=CC(C6CC56)C4C3=O)c2)c1 (configuration not stated)	i	?	i	?
Cn1c(CCN2CCOCC2)nc2cc(NC(=O)COc3ccc([N+](=O)[O-])cc3)ccc21	i	i	i	?
CN1CCC2(CC1)Nc1nc(SCc3ccc(Cl)cc3)nn1C1=C2CN(C)CC1	i	3.29µM	?	i
O=C(O)[C@H]1CCc2ccc3ccccc3c2[C@H]1c1cccc2ccccc12	i	nt	nt	nt
O=C(C1CCN(S(=O)(=O)c2cccnc2)CC1)N1CCN(C2CCCC2)CC1	i	i	i	10.4µM
CC(NC(=O)c1cccc(N(C)C)c1)c1ccc(-n2ccnc2)cc1 (configuration not stated)	i	?	i	i
CN(C)CCSc1nc(N)c2c3c(sc2n1)CN(C)CC3	i	4.15µM	i	?
Cc1ccc(-c2cc(-c3ccccc3)cc(-c3ccccc3)[n+]2-c2ccccc2)cc1	nt	0.37µM	i	0.33µM
Clc1ccc(C2=Nn3c(nnc3-c3n[nH]c4c3CCC4)SC2)cc1Cl	i	12µM	i	?
COc1ccc(S(=O)(=O)N2CCCCC2)cc1NC(=O)Cc1cccc(C(F)(F)F)c1	nt	?	i	i
Cc1nc(CNC(=O)CC2C(=O)NCCN2Cc2ccc(F)cc2)cs1 (configuration not stated)	i	i	i	i
COc1ccc(-c2ocnc2C(=O)N2CCN(C(c3ccccc3)c3ccccc3)CC2)cc1	nt	8.3µM	i	i
CCOC(=O)C1(CC2CC2)CCN(Cc2ccc(C(=O)OC)cc2)CC1	i	9.28µM	i	i
O=C(Nc1ccc(F)cc1F)c1c(C(F)(F)F)ccnc1Oc1cccc(C(F)(F)F)c1	i	14.7µM	i	10.4µM
Cn1c(NCCO)nc2c1c(=O)n(Cc1ccc(F)cc1)c(=O)n2C	i	nt	i	i
O=C(c1ccoc1)N1CCC2(CCCN(Cc3ccc(F)c(F)c3)C2)C1 (configuration not stated)	i	?	i	12µM
CCSc1nc2sc3c(c2c(=O)[nH]1)CCCC3	i	i	i	i
O=C(CCC(=O)N1CCN(S(=O)(=O)c2ccccc2Cl)CC1)c1ccccc1	nt	i	i	?
CCOc1cc(/C=C2\CCC/C(=C\c3cc(Cl)c(O)c(OCC)c3)C2=O)cc(Cl)c1O	i	?	i	3.3µM
O=C1CCN(CCc2ccccc2)CCN1[C@H](CSc1ccccc1)Cc1ccccc1	i	?	i	?
CCOc1ccc(C(=O)OCC(=O)N(Cc2ccccc2)Cc2ccccc2)cc1OC	nt	12µM	i	?
COc1ccc(/C=N/NC(=S)N[C@H]2CC3CCC2C3)cc1 (some centres not stated)	i	4.1µM	i	5.2µM
SMILES	NS1 inh	Pf growth 48h	SARS PLP yeast	Pf growth 96h
O=C(CSc1nc2ccc(NC(=O)CSc3nnnn3Cc3ccccc3)cc2s1)Nc1ccccc1	i	13µM	i	?
S=C(Nc1ccccc1Cl)N1CCN(Cc2ccccc2)CC1	i	?	i	i
CCOC(=O)C1(CCOc2ccccc2)CCN(Cc2cnc(C)s2)CC1	i	?	i	?
CC1CCCC(NC(=O)CN2C(=O)NC(c3ccccc3)(c3ccccc3)C2=O)C1C (configuration not stated)	nt	15µM	i	?
COc1ccc(NC(=O)C2CCCN(C(=O)c3ccc(Cl)cc3)C2)cc1S(=O)(=O)N(C)C (configuration not stated)	nt	?	i	?
COCC(C)n1c(C)cc(C(=O)CSc2nnc(Nc3ccccc3F)s2)c1C (configuration not stated)	i	1.5µM	i	0.59µM
CCN(CC)CCN(Cc1cc2cc3c(cc2[nH]c1=O)OCO3)C(=S)NC	i	?	?	i
Cc1nn2c(NCCN(C)C)c3c(nc2c1-c1ccccc1)CCCC3	i	?	i	2.1µM
CSc1ccc(-c2sc(Nc3ccccc3)n[n+]2-c2ccc(F)cc2)cc1	i	?	i	i
CCOC(=O)C1CCCN(C(=O)c2sc3nc(-c4ccc(OC)cc4)cn3c2C)C1 (configuration not stated)	i	13.1µM	i	i
CCOc1ccc(S(=O)(=O)Nc2ccc(C(=O)NCc3ccncc3)cc2)cc1	nt	?	i	?
COc1ccc(C)cc1S(=O)(=O)N(C)CC(=O)NC1CC1	i	nt	i	?
Cc1nc([N+](=O)[O-])c(C(=O)OCc2ccccc2C#N)n1C	nt	i	i	i
COc1ccc(CCNC(=O)CSc2nc3ccsc3c(=O)n2CC2CCC(C(=O)O)CC2)cc1OC (configuration not stated)	i	i	?	?
O=C(O)CCSc1nnc(SCC(=O)NC2CCS(=O)(=O)C2)s1 (configuration not stated)	nt	nt	i	nt
CCCCOc1ccc(S(=O)(=O)N2CCN(c3ccc(N4CCN(CC)CC4)nn3)CC2)cc1	nt	11.7µM	i	?
Cc1cccc(NC(=O)CCc2nnc3ccc(N4CCC(C)CC4)nn23)n1	i	?	i	?
O=C(c1ccc(C#CC2(O)CCCCC2)cc1)N1CCN(C(c2ccccc2)c2ccccc2)CC1	i	nt	i	i
CC(=O)Nc1cc(C(=O)N2CCN(C)CC2)ccc1S(=O)(=O)c1ccc(C)cc1	i	nt	i	i
CCOC(=O)C1(CCCc2ccccc2)CCN(C(=O)C2CCCO2)CC1 (configuration not stated)	i	?	i	i
Cc1ccc[n+](C(C)C(=O)Nc2ccc([N+](=O)[O-])cc2C)c1 (configuration not stated)	nt	i	i	i
CC(=O)Nc1ccc(OCc2nnc(-c3ccccc3)o2)cc1	i	i	i	3.7µM
CCC(Cc1ccccc1)NS(=O)(=O)c1csc(C(N)=O)c1 (configuration not stated)	i	i	i	i
CSc1cccc(CN2CCC(CO)(Cc3cccc(C(F)(F)F)c3)CC2)c1	i	?	i	i
CC(C)CCNC(=O)C1CCN(S(=O)(=O)c2ccc3nc4c(c(C(=O)O)c3c2)CCCCC4)CC1	i	i	?	i
SMILES	NS1 inh	Pf growth 48h	SARS PLP yeast	Pf growth 96h
Cc1ccc(Cn2ncc3c(N4CCN(Cc5ccc(Cl)cc5)CC4)ncnc32)cc1	i	?	i	i
CCOC(=O)COc1ccc2c(C#N)c3ccccn3c2c1	i	i	i	i
COc1ccc(C)cc1S(=O)(=O)N(C)CC(=O)N1CCCC1	i	i	i	12µM
O=C(c1ccoc1)N1CCC(CO)(CCc2ccccc2)CC1	i	i	i	12µM
Cc1cc(=O)[nH]c(-c2ccc(C(F)(F)F)cc2)n1	i	i	i	i
N#CC(NC(=O)OCc1ccccc1)c1ccccc1 (configuration not stated)	nt	i	i	i
COc1ccc(CCN(C)C(=O)/C=C/c2c(Cl)nc3ccccn23)cc1OC	nt	11.7µM	i	?

Source: PubChem BioAssay
